High-throughput results as filed in PubChem.
ALDH1A1 inh – ALDH1A1 (human) enzyme inhibition | Potency, µM (top dose mostly 75.3 µM), for inactives: at the highest dose activity, negative = inhibition, hits mostly inhibitors | Purified ALDH1A1, NADH fluorescence, propionaldehyde substrate | 220,000 tested, 7.3% active;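 further: potency means the concentration at half of the fitted maximal effect; plate controls were no enzyme wells and a reference inhibitor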
HPGD inh – blocks human HPGD enzyme activity. P15428. purified HPGD, NADH fluorescence kinetic, PGE2 substrate. Potency, µM, without a hit: at the top dose activity change, negative = inhibition, usual class: inhibitors. 150,000 tested, 4.3% active; further: potency means the concentration at half of the fitted maximal effect
Target sequence (P15428 whole entry, looked up): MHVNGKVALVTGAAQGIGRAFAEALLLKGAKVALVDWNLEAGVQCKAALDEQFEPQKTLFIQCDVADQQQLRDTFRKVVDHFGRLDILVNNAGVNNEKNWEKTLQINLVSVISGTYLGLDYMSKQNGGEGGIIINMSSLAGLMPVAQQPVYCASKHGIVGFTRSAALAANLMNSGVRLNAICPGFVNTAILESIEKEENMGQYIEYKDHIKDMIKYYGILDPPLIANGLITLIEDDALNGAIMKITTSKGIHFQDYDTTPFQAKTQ
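20 nM HPGD preincubated 15 min at room temperature with compound in 50 mM Tris-HCl pH 8, 0.01% Tween 20. Started with 1 mM NAD+ and 30 uM prostaglandin E2; NADH fluorescence (360/450 nm) read 5 times over 30-s intervals, last minus first.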
PNC inhibitor – perinucleolar compartment assembly inhibition; PC3M PTB-GFP, PNC prevalence imaging, 16 h; active compounds read low; activity change (PNC), negative = inhibition, % at 10 µM; 140,000 tested, 3.1% active;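 active means readout at or below -70, meaning at least 70% loss of cells showing the perinucleolar compartment, a nuclear body marking cancer cells; inconclusive means readout between -30 and a set limit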;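 further: plate controls were DMSO wells for no effect and camptothecin positive control wells for full effect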
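Read-out is percentage of cells bearing a perinucleolar compartment, from automated 20x imaging of fixed, Hoechst-stained PC3M PTB-GFP cells. Cells were seeded 4 h, then exposed 16 h to compound (23 nl of library stock) in duplicate plates.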
* = called active by the depositor; ? = inconclusive; / = no result given; [ ] = another dose, or the depositor's remark. Compounds with a hit are over-represented: about 11% of the library has one in this group of screens. Unless noted, the call rests on the fitted dose curve; in most records, active means well fitted inhibition curve with a large enough effect (not every such curve was filed as active); inconclusive means small, poorly fitted or top-dose-only effect, or another doubt; inactive means no such curve, though single readings can be large or run the other way. Unless noted, on the % scale 0 is the no-effect control and ±100 the full control effect.

SMILES | ALDH1A1 inh | HPGD inh | PNC inhibitor
CC1(C)CC(=O)C(C=Nc2ccc(Cl)cn2)=C(O)C1 | -1% | -22% | -8
CCn1c(N)c(C(=O)N2CCOCC2)sc1=S | -14% | / | 10
CC(=O)c1c(C)[nH]c(C(=O)OCn2nnc3ccccc3c2=O)c1C | 1% | / | -11
COC(=O)c1sccc1NC(=O)CC1C(=O)NCCN1C(=O)c1ccc(N(C)C)cc1 (stereo unspecified) | 10µM* | / | /
N#CC(c1ccc(O)cc1)N1CCOCC1 (stereo unspecified) | 7.9µM* | -6% | -103*
CC(=O)CC1(O)C(=O)N(Cc2ccccc2)c2ccccc21 (stereo unspecified) | ? | -4% | 59
C/C(CC(=O)Nc1ccc(C)c(Cl)c1)=N\NC(=O)Cc1ccccc1 | ? | -14% | 27
COCCCNC(=O)c1nc2c(nnn2Cc2cc(C)ccc2C)c(=O)[nH]1 | -12% | 0.45µM* | 80
O=c1[nH]nc(Sc2ncnc3sccc23)n1CCc1ccccc1 | ? | -10% | ?
CCOC(=O)c1ccc(NC(=O)CN2C(=O)CNC2=O)cc1 | ? | -5% | ?
O=C(c1ccco1)N1CCC2(CCN(Cc3ccccc3)CC2)CC1 | 18µM* | 1% | /
CCCCc1nc2cc(Cl)ccc2o1 | -2% | / | /
CCOC(=O)C(C)CC(C)C(=O)N1CCOCCOCCN(C(=O)C(C)CC(C)C(=O)OCC)CCOCC1 (stereo unspecified) | -5% | -4% | -9
Cc1cc(-c2n[nH]c(=S)n2/N=C/c2ccccc2[N+](=O)[O-])n[nH]1 | 4% | -26% | -16
O=C(Nc1ccccc1Br)C1CCC(=O)N1Cc1ccccc1Cl (stereo unspecified) | 15% | 0% | ?
CCOC(=O)C1=C(C)NC(c2ccccc2)=C(C(=O)OCc2ccc([N+](=O)[O-])cc2)[C@@H]1C#Cc1ccccc1 | -1% | -15% | /
O=S(=O)(c1cccc2c(I)cccc12)N1CCCNCC1 | 2% | -11% | /
C=CCN1C(=O)C(CC(=O)Nc2ccc(OC)cc2)SC1=Nc1ccc(S(N)(=O)=O)cc1 (stereo unspecified) | 7.9µM* | / | /
CCc1nnc(NC(=O)CSc2nc3c(c(=O)n2C)SC(C)C3)s1 (stereo unspecified) | 15% | -3% | -15
CC12CCC(c3nnc(SCc4ccc(Cl)cc4)nc31)C2(C)C (stereo unspecified) | -5% | -20% | 1
COc1ccccc1-n1c(SCC(=O)NC(C)(C)C)nc(O)cc1=O | -11% | -12% | 12
CC(C)n1cc(/C=C2\NC(=O)N(c3cccc(Cl)c3)C2=O)c2ccccc21 | ? | -19% | 55
CCC(=O)NC(NC(=S)Nc1ccc(S(N)(=O)=O)cc1)C(Cl)(Cl)Cl (stereo unspecified) | ? | -8% | 31
CN(C)S(=O)(=O)c1ccc(NC(=O)COC(=O)C2COc3ccccc3O2)cc1 (stereo unspecified) | 0% | / | /
O=C(NC(=S)N(Cc1ccccc1)c1ccccn1)C1CCCCC1 | ? | ? | -103*
SMILES | ALDH1A1 inh | HPGD inh | PNC inhibitor
O=C(O)c1cccc(N2C(=O)c3cccc(Oc4ccc(Cl)cc4)c3C2=O)c1 | 11% | 25µM* | 16
COC(=O)Nc1nc(-c2ccccc2)c(C(=O)c2ccccc2)s1 | 1% | -17% | -98*
CCOC(=O)c1sc(=S)n(C)c1NC(=O)c1ccc(F)cc1 | 2.5µM* | 7.9µM* | 68
O=C1COc2ccc(C(=O)CSc3nnnn3-c3ccccc3)cc2N1 | 5µM* | -19% | ?
CC1CCc2sc(C(=O)N/N=C/c3ccc([N+](=O)[O-])cc3)cc2C1 (stereo unspecified) | 3% | -11% | ?
N#CCCN(C(=O)CCl)c1cccc(Cl)c1 | 0.11µM* | / | /
CN(C)c1ccc(C=NCC2COc3ccccc3O2)cc1 (stereo unspecified) | 0.56µM* | / | /
CCCCCCC(=O)N(O)C1CC(=O)N(Cc2ccccc2)C1=O (stereo unspecified) | 3.5µM* | 18µM* | ?
CCOC(=O)C1=C(O)/C(=C\c2ccc(OC)c(OC)c2)N=C1C | -8% | -12% | 9
CC1=C(C(=O)OCC2CCCO2)C(c2cccc(O)c2)NC(=O)N1 (stereo unspecified) | -4% | 3% | 7
C=CCN=c1scc(-c2ccc(F)cc2)n1/N=C/c1ccccn1 | -9% | -3% | ?
COc1cccc(OC)c1C(=O)Nc1cc(Cl)ccc1N1CCOCC1 | -4% | -3% | 19
O=C(N[C@@H](Cc1ccccc1)C(=O)O)c1ccccc1 | 4% | 1% | /
C=CCn1c(N)c(C(=O)Nc2ccccc2OC)sc1=S | 22µM* | / | ?
O=C(c1ccc(C(F)(F)F)cc1)N1CCC(=O)N([C@H](COCc2ccc(C(F)(F)F)cc2)Cc2ccccc2)CC1 | 9%[50.4 µM] | -12% | /
O=[N+]([O-])c1ccc(N2CCCCCC2)c([N+](=O)[O-])c1 | -21% | -14% | -5
